Values joined by “and” are separate entries in the source; they are usually repeats but may differ in a detail not shown here. Identical values can stand only once. Screen size: about 5,500 compounds; about 2,000 (36%) were called active. About 18% were inconclusive and are not listed. Rule as the data show it: active = normalized growth mostly below about 0.91 (no sharp cut-off); inconclusive = no clear call, values can overlap the other calls; inactive = mostly above about 0.92. The list shows a part of the results.
Test: chemical genetic growth profiling, strain panel (AID 1159580);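 also: tested at 20 µM; growth read once vehicle control cultures reached saturation at 30 °C; 1 = growth at the plate median or of vehicle wells; lower values mean less growth of the strain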
Conditions: growth OD

Measured: normalized growth

CCn1cc(C(=O)O)c(=O)c2cc3c(cc21)OCO3
inactive: S. cerevisiae deletion strains, locus YJR066W, strain TOR1, stronger effect = lower value 0.991 | S. cerevisiae deletion strains, locus YJR075W, strain HOC1, stronger effect = lower value 1.02 and 0.993 | S. cerevisiae deletion strains, locus YKL009W, strain mrt4, stronger effect = lower value 1.01 | S. cerevisiae deletion strains, locus YKL068W, stronger effect = lower value 0.996 | S. cerevisiae deletion strains, locus YKL085W, strain MDH1 (second series), stronger effect = lower value 0.996 | S. cerevisiae deletion strains, locus YKL085W, strain MDH1, stronger effect = lower value 0.996 | S. cerevisiae deletion strains, locus YKL160W, strain elf1, stronger effect = lower value 0.961 | S. cerevisiae deletion strains, locus YKL190W, strain CNB1, stronger effect = lower value 1.01 | S. cerevisiae deletion strains, locus YKR001C, strain vps1, stronger effect = lower value 1.01 | S. cerevisiae deletion strains, locus YKR026C, strain gcn3, stronger effect = lower value 0.987 | S. cerevisiae deletion strains, locus YKR091W, strain srl3, stronger effect = lower value 0.982 | S. cerevisiae deletion strains, locus YLL001W, strain dnm1, stronger effect = lower value 0.96 | S. cerevisiae deletion strains, locus YLL026W, stronger effect = lower value 0.988 | S. cerevisiae deletion strains, locus YLL041C, strain sdh2, stronger effect = lower value 0.98 | S. cerevisiae deletion strains, locus YLR027C, strain aat2, stronger effect = lower value 0.986 | S. cerevisiae deletion strains, locus YLR039C, strain RIC1, stronger effect = lower value 1.03 | S. cerevisiae deletion strains, locus YLR058C, strain SHM2, stronger effect = lower value 1.01 | S. cerevisiae deletion strains, locus YLR102C, strain apc9, stronger effect = lower value 0.994 | S. cerevisiae deletion strains, locus YLR113W, strain HOG1, stronger effect = lower value 1.07 | S. cerevisiae deletion strains, locus YLR221C, strain rsa3, stronger effect = lower value 0.96 | S. cerevisiae deletion strains, locus YLR258W, strain gsy2, stronger effect = lower value 0.983 | S. cerevisiae deletion strains, locus YLR262C, strain YPT6 (second series), stronger effect = lower value 0.909 | S. cerevisiae deletion strains, locus YLR262C, strain YPT6, stronger effect = lower value 1.04 | S. cerevisiae deletion strains, locus YLR268W, strain sec22, stronger effect = lower value 1 | S. cerevisiae deletion strains, locus YLR320W, strain mms22, stronger effect = lower value 0.956 | S. cerevisiae deletion strains, locus YLR330W, strain CHS5, stronger effect = lower value 1.01 | S. cerevisiae deletion strains, locus YLR342W, strain FKS1 (second series), stronger effect = lower value 0.996 | S. cerevisiae deletion strains, locus YLR342W, strain FKS1, stronger effect = lower value 0.977 | S. cerevisiae deletion strains, locus YLR357W, strain rsc2, stronger effect = lower value 0.944 | S. cerevisiae deletion strains, locus YLR370C, strain arc18, stronger effect = lower value 0.964 | S. cerevisiae deletion strains, locus YLR371W, strain rom2, stronger effect = lower value 0.993 | S. cerevisiae deletion strains, locus YLR384C, strain iki3, stronger effect = lower value 0.959 | S. cerevisiae deletion strains, locus YLR418C, strain cdc73, stronger effect = lower value 1.01 | S. cerevisiae deletion strains, locus YML016C, strain PPZ1, stronger effect = lower value 1.01 | S. cerevisiae deletion strains, locus YML032C, strain rad52, stronger effect = lower value 1 | S. cerevisiae deletion strains, locus YML120C, strain ndi1, stronger effect = lower value 0.97 | S. cerevisiae deletion strains, locus YML124C, strain tub3, stronger effect = lower value 0.997 | S. cerevisiae deletion strains, locus YMR058W, strain fet3, stronger effect = lower value 0.982 | S. cerevisiae deletion strains, locus YMR078C, strain ctf18, stronger effect = lower value 1 | S. cerevisiae deletion strains, locus YMR125W, strain sto1, stronger effect = lower value 0.962 | S. cerevisiae deletion strains, locus YMR129W, stronger effect = lower value 0.989 | S. cerevisiae deletion strains, locus YMR205C, strain PFK2, stronger effect = lower value 0.946 | S. cerevisiae deletion strains, locus YMR223W, strain ubp8, stronger effect = lower value 1 | S. cerevisiae deletion strains, locus YMR231W, strain pep5, stronger effect = lower value 0.978 | S. cerevisiae deletion strains, locus YMR263W, strain SAP30, stronger effect = lower value 0.994 | S. cerevisiae deletion strains, locus YMR307W, strain GAS1, stronger effect = lower value 1.04 | S. cerevisiae deletion strains, locus YNL067W, strain RPL9B, stronger effect = lower value 1.02 | S. cerevisiae deletion strains, locus YNL071W, strain lat1, stronger effect = lower value 0.984 | S. cerevisiae deletion strains, locus YNL128W, strain TEP1, stronger effect = lower value 0.983 | S. cerevisiae deletion strains, locus YNL153C, strain GIM3, stronger effect = lower value 0.997 | S. cerevisiae deletion strains, locus YNL175C, strain NOP13, stronger effect = lower value 0.988 | S. cerevisiae deletion strains, locus YNL183C, strain NPR1, stronger effect = lower value 0.973 | S. cerevisiae deletion strains, locus YNL197C, strain WHI3, stronger effect = lower value 0.984 | S. cerevisiae deletion strains, locus YNL209W, strain ssb2, stronger effect = lower value 0.986 | S. cerevisiae deletion strains, locus YNL224C, strain SQS1, stronger effect = lower value 0.972 | S. cerevisiae deletion strains, locus YNL233W, strain BNI4, stronger effect = lower value 1.02 | S. cerevisiae deletion strains, locus YNL248C, strain rpa49, stronger effect = lower value 0.964 | S. cerevisiae deletion strains, locus YNL250W, strain rad50, stronger effect = lower value 1.01 | S. cerevisiae deletion strains, locus YNL271C, strain bni1, stronger effect = lower value 0.993 | S. cerevisiae deletion strains, locus YNL298W, strain CLA4, stronger effect = lower value 0.997 | S. cerevisiae deletion strains, locus YNL307C, strain MCK1, stronger effect = lower value 0.997 | S. cerevisiae deletion strains, locus YNL322C, strain KRE1 (second series), stronger effect = lower value 0.959 | S. cerevisiae deletion strains, locus YNR049C, strain mso1, stronger effect = lower value 0.974 | S. cerevisiae deletion strains, locus YNR052C, strain pop2, stronger effect = lower value 1 | S. cerevisiae deletion strains, locus YOL006C, strain TOP1, stronger effect = lower value 1.04 | S. cerevisiae deletion strains, locus YOL012C, strain htz1 1.19 | S. cerevisiae deletion strains, locus YOL147C, strain pex11, stronger effect = lower value 0.991 | S. cerevisiae deletion strains, locus YOR001W, strain rrp6, stronger effect = lower value 1.01 | S. cerevisiae deletion strains, locus YOR061W, strain CKA2, stronger effect = lower value 1.02 | S. cerevisiae deletion strains, locus YOR069W, strain VPS5, stronger effect = lower value 1.01 | S. cerevisiae deletion strains, locus YOR070C, strain gyp1, stronger effect = lower value 0.975 | S. cerevisiae deletion strains, locus YOR080W, strain dia2, stronger effect = lower value 0.972 | S. cerevisiae deletion strains, locus YOR083W, strain WHI5 (second series), stronger effect = lower value 0.981 | S. cerevisiae deletion strains, locus YOR083W, strain WHI5, stronger effect = lower value 0.969 | S. cerevisiae deletion strains, locus YOR106W, strain vam3, stronger effect = lower value 0.935 | S. cerevisiae deletion strains, locus YOR136W, strain idh2, stronger effect = lower value 0.997 | S. cerevisiae deletion strains, locus YOR144C, strain elg1, stronger effect = lower value 0.991 | S. cerevisiae deletion strains, locus YOR184W, strain ser1, stronger effect = lower value 0.998 | S. cerevisiae deletion strains, locus YOR231W, strain MKK1, stronger effect = lower value 1.1 | S. cerevisiae deletion strains, locus YOR265W, strain rbl2, stronger effect = lower value 0.973 | S. cerevisiae deletion strains, locus YOR270C, strain vph1, stronger effect = lower value 0.957 | S. cerevisiae deletion strains, locus YOR290C, strain snf2, stronger effect = lower value 0.976 | S. cerevisiae deletion strains, locus YOR316C, strain cot1, stronger effect = lower value 0.997 | S. cerevisiae deletion strains, locus YPL051W, strain arl3, stronger effect = lower value 0.995 | S. cerevisiae deletion strains, locus YPL055C, strain LGE1, stronger effect = lower value 0.985 | S. cerevisiae deletion strains, locus YPL078C, strain atp4, stronger effect = lower value 0.971 | S. cerevisiae deletion strains, locus YPL106C, strain sse1, stronger effect = lower value 0.936 | S. cerevisiae deletion strains, locus YPL240C, strain hsp82, stronger effect = lower value 0.992 | S. cerevisiae deletion strains, locus YPL256C, strain CLN2, stronger effect = lower value 1.09 | S. cerevisiae deletion strains, locus YPR119W, strain clb2, stronger effect = lower value 0.988 | S. cerevisiae deletion strains, locus YPR141C, strain kar3, stronger effect = lower value 0.988 | S. cerevisiae deletion strains, locus YPR163C, strain tif3, stronger effect = lower value 0.987 | S. cerevisiae deletion strains, locus YPR167C, strain met16, stronger effect = lower value 0.985 | S. cerevisiae deletion strains, strain wtn01, stronger effect = lower value 1 | S. cerevisiae strains, strain wild type, stronger effect = lower value 1.02

From PubChem BioAssay AID1159580 (chemical genetic matrix, 2015)
